FMDV inh = foot and mouth disease virus antiviral activity; FMDV antiviral cell-based qHTS; Potency, µM (titrated, usually from 57.9 µM), for inactives: top-dose activity change, negative = inhibition, usual class: inhibitors; actives 1.2% (n = 410,000); AID 1159524; calls by dose curve; tested in HEK293T cells; note: read-out not given here; potency is the fitted concentration of half-maximal effect; nearly all actives have a fitted effect of over 45% in size
HCMV antiviral = inhibitors of human cytomegalovirus; HFF cells, HCMV-luciferase reporter, 72 h; stronger effect = lower value; activity change, negative = inhibition, % at 57.5 µM; actives 4.5% (n = 410,000); in the data active = activity change below about -60%; inconclusive = no clear call, values can overlap the other calls; inactive = above about -39%
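Inhibition of viral replication was scored as loss of reporter luminescence in HFFs infected with HCMV-luciferase (MOI 1 PFU/cell) for 72 h; compounds tested at 2 doses, normalized to buffer and Salinomycin controls.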
MARV entry inh = blocks Marburg virus binding to or entry into cells; Marburg virus pseudotyped entry inhibition, cell reporter; actives 1.8% (n = 300,000); Potency, µM (top dose mostly 37.8 µM), for the others: at the top dose activity change, negative = inhibition, most hits filed as inhibitors; AID 540276; calls by dose curve; tested in HEK293 cells; note: potency is the fitted concentration of half-maximal effect
Lassa entry inh = blocks Lassa virus binding to or entry into cells; Lassa virus pseudotype entry inhibition, cell reporter; Potency, µM (titrated, usually from 37.9 µM), without a hit: top-dose activity change, negative = inhibition, actives largely listed as inhibitors; actives 1.2% (n = 300,000); AID 540256; calls by dose curve; tested in HEK293 cells; note: potency is the fitted concentration of half-maximal effect; nearly all actives have a fitted effect of over 50% in size
Numbers without * were called inactive; ? = inconclusive; · = no result shown; [ ] = remark or other dose. In the library only some 6.2% were active in any assay of this set; here they are far more common. % is set by controls: 0 for no effect and ±100 for the full control effect.

SMILES	FMDV inh	HCMV antiviral	MARV entry inh	Lassa entry inh
Cc1cccc(C)c1OCC(=O)Nc1nonc1-c1ccc(Br)cc1	-4%	-19	0%[46.1 µM]	?
Cc1cccc(CCNC(=O)C2CCN(c3ncnc4c3nc3n4CCCCC3)CC2)c1	-15%	?	·	?
O=c1c2cn[nH]c2nc(SCc2ccccc2F)n1-c1ccc(Br)cc1	-21%	-71*	?	?
O=S(=O)(Nc1ccc(N2CCCCC2)cc1)c1ccc(F)cc1F	-26%	-60*	-6%	1%
CN1C/C(=C/c2ccncc2)C(=O)/C(=C/c2ccncc2)C1	-7%	-7	0%[46.1 µM]	?
CC(=O)C1CCC2C3CC=C4CC(SC(=N)N)CCC4(C)C3CCC12C (stereo unspecified)	0%	9	11µM*	?
O=C(OCC1OC(n2cnc3c(N(C(=O)c4ccccc4)C(=O)c4ccccc4)ncnc32)C(O)C1F)c1ccccc1 (stereo unspecified)	10%	5	-9%	13µM*
COc1ccccc1Cn1cc(C(=O)c2ccc(C)cc2)c(=O)c2cc3c(cc21)OCCO3	-24%	-11	-15%[46.1 µM]	?
N=c1n(CCN2CCCCC2)c2ccccc2n1CC(O)COc1ccc(Cl)cc1Cl (stereo unspecified)	-16%	-99*	5.6µM*	?
Cc1ccccc1N1C(=O)[C@@H]2[C@H](ON(c3ccccc3)[C@H]2c2ccncc2)C1=O	·	·	-6%	·
COc1ccc(C2C(C(=O)N3CCCCC3)CCC(=O)N2c2cc(OC)c(OC)c(OC)c2)cc1 (stereo unspecified)	-18%	·	11%	7.3µM*
CCCCn1nc(C(=O)NC2CCCCCC2)c2ccccc2c1=O	3%	-25	?	-21%
O=C1Nc2ccccc2C(=O)N2[C@H](c3ccccc3)[C@@H]3C(=O)N(Cc4ccccc4)C(=O)[C@@H]3[C@H]12	-20%	-27	·	·
CCN1CCN(C(=O)c2cc(-c3ccc(Cl)s3)nc3ccccc23)CC1	0%	-4	·	·
Cc1oc(-c2ccc(Cl)cc2)nc1CN1CCCC(C(=O)NCCc2ccc(Cl)cc2)C1 (stereo unspecified)	?	4	4%[46.1 µM]	18%[46.1 µM]
Cc1ccccc1NC(=O)CCS(=O)(=O)c1ccc(Br)cc1	-23%	-24	·	·
CCN(CC)S(=O)(=O)c1ccc2c(c1)N(CC(=O)NCCCN1CCN(c3cc(Cl)ccc3C)CC1)C(=O)CO2	?	-74*	13µM*	?
Clc1ccc(CN2CCC(c3ccccc3)CC2)cc1	-21%	-103*	·	·
CCC(=O)N1CCN(c2ccc(NC(=O)c3ccco3)cc2Cl)CC1	20%	100	18%	?
Cc1ccc2c(CC(=O)Nc3c(C(=O)c4ccc(F)cc4)oc4ccccc34)coc2c1C	-6%	-31	21%[46.1 µM]	14%[46.1 µM]
Cc1ccc(S(=O)(=O)N2CCN(c3ncccn3)CC2)cc1C	-19%	4	?	-17%[46.1 µM]
CCc1ccc(S(=O)(=O)Nc2cc(SCC(=O)O)c(O)c3ccccc23)cc1	?	63	?	?
COc1ccc(/C=C/c2cc(O)cc(O)c2)cc1	-5%	·	·	·
O=c1c2ccccc2nc(/C=C/c2cccc([N+](=O)[O-])c2)n1CCO	-25%	?	?	?
Cc1c(-c2ccccc2)c(=O)oc2c(CN3CCCC3)c(O)ccc12	12%	2	·	3%[46.1 µM]
SMILES	FMDV inh	HCMV antiviral	MARV entry inh	Lassa entry inh
COCOc1c2c(c(OCOC)c3c(OCOC)cccc13)C(=NNS(C)(=O)=O)C1=C2CCCC1	·	·	1%[14.2 µM]	·
Nc1ncnc2c(C3OC(CO)C(O)C3O)scc12 (stereo unspecified)	-3%	-97*	?	?
O=C(NCC1CCN(c2ccc(S(=O)(=O)N3CCOCC3)cc2)CC1)c1ccc(Cl)cc1	40µM*	?	?	?
O=C(c1cnc(N2CCN(c3ncccn3)CC2)c2ccccc12)N1CCN(c2ncccn2)CC1	-6%	?	?	-28%
Cc1ccc(-c2csc3ncnc(NCCC(=O)O)c23)cc1	-12%	-22	13%[46.1 µM]	27%[46.1 µM]
O=C(Nc1ccc(F)cc1)C1CCN(c2nc3ccccc3nc2C(F)(F)F)CC1	0%	-3	·	15%[46.1 µM]
CC1=C(C(=O)N(C(C)C)C(C)C)CC(CC(=O)NC2CCCCC2)C(=O)N1Cc1ccc(C(C)(C)C)cc1 (stereo unspecified)	8%	-88*	·	·
Cc1nn(CCC(=O)NCCc2ccccc2Cl)c(=O)c2nn(-c3ccccc3)c(C)c12	-14%	-62*	·	·
CCOc1ccc2[nH]c(=O)c(CN(Cc3nnnn3Cc3ccco3)C3CCCCC3)cc2c1	-23%	-3	10µM*	?
CCN(CC)S(=O)(=O)c1cc(NC(=O)CSc2nc3c(cc2C#N)C(=O)CC(C)(C)C3)ccc1C	?	-85*	?	?
CCN(CC)C(=O)c1cccc(-c2csc(C(C)(O)c3cccc(OC)c3)n2)c1 (stereo unspecified)	35µM*	-78*	·	·
COC(=O)c1ccc(/C=C(\C#N)c2ccccn2)cc1	68%	-26	·	·
CCN(c1ccc(NC(=O)c2ccc(N3CCCC3=O)cc2)cc1)C(C)C	?	-70*	?	?
O=S(=O)(NCC(Nc1ccc(Cl)cc1)c1ccccc1)c1ccc(Cl)cc1 (stereo unspecified)	-3%	?	?	?
CCOC(=O)N1CCN(C(=O)COC(=O)c2ccc(N(C)C)cc2)CC1	-11%	-26	22%	2.5µM*
CCCOc1ccc(CNC(=O)c2cc3oc4ccccc4c3n2C)cc1	6%	-86*	?	·
Cc1ccn2c(Nc3ccccc3C)c(-c3ccncc3)nc2c1	?	-67*	3%[46.1 µM]	18%[46.1 µM]
CN[C@H]1CCc2cc(OC)c(OC)c(OC)c2-c2ccc(N[C@@H]3CCCCNC3=O)c(=O)cc21	-3%	·	·	·
CC[n+]1ccc(/C=C2\Sc3ccccc3N2CCCS(=O)(=O)[O-])c2ccccc21	3%	31	29%[46.1 µM]	2%
CCOc1ccc(CCNC(=O)c2cccc(N3CCCC3=O)c2)cc1OCC	-2%	-79*	-13%	-10%
COc1ccc(S(=O)(=O)N2CCC(C(=O)Nc3ccc(Oc4ccccc4)cc3)CC2)cc1	0%	-29	-3%[46.1 µM]	13%[46.1 µM]
COc1ccc(/C(N)=N/OC(=O)c2ccco2)cc1	-45%	79	?	7.1µM*
CCc1ccc(/C=N/NC(=O)c2cc(-c3ccccc3OC)nc3ccccc23)s1	-10%	44	?	?
CCN(CC)c1nc(-c2ccccc2)nc2ccccc12	?	-63*	?	-9%
O=C(NCC1CC1)c1csc([C@@H]2O[C@H](CO)[C@H](O)[C@H](O)[C@H]2O)n1	-9%	30	·	·
SMILES	FMDV inh	HCMV antiviral	MARV entry inh	Lassa entry inh
Cc1ccc(S(=O)(=O)N2CCCOC2CNC(=O)C(=O)NCCc2c[nH]c3ccccc23)cc1 (stereo unspecified)	0%	-64*	?	?
CC(=O)c1ccc(F)c(-c2cc(C)cc3c2OC(CNC(=O)c2cnc4ccccn4c2=O)C3)c1 (stereo unspecified)	16%	·	·	·
COc1ccccc1C(=O)NNC(=O)CCCN1C(=O)/C(=C/c2cccs2)SC1=S	0%	-68*	7%	1%
Cc1ccc(CC(=O)Nc2nccs2)cc1	15%	-67*	·	·
CC(C)(C)N=C1NC(=NC(C)(C)C)c2ccccc21	-13%	-63*	15µM*	?
O=C(Cn1cc(S(=O)(=O)N2CCN(c3ccccc3F)CC2)c2ccccc2c1=O)Nc1cccc(C(F)(F)F)c1	2%	-1	?	-14%[46.1 µM]
COc1cc(OC)cc(-c2nc3ccccc3c(=O)n2OC(=O)c2ccccc2C)c1	-26%	-34	?	11µM*
